Source: PubChem BioAssay (NCI)
Compounds without any hit were thinned out: in the full panel of roughly 83,000, 20% have a hit.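 The endpoint reported here, percent growth, reads 100 for growth as untreated, 0 for no net growth and -100 for all cells dead.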 Active and inactive are the calls of the source. How the source made its calls: active means growth percent below 10; inactive means the rest.

Columns and labels:
Experiment in all cases: NCI-60 one-dose screen, 48 h (100 = growth as untreated, 0 = no growth, -100 = all killed)
Conditions in all cases: 10 µM unless noted
[1] = test system: HCT-15 colon
[2] = test system: HT29 colon
[3] = test system: SNB-75 CNS
[4] = test system: SNB-19 CNS
[5] = test system: PC-3 prostate
[6] = test system: SK-MEL-5 melanoma
[7] = test system: UACC-62 melanoma
[8] = test system: LOX IMVI melanoma
[9] = test system: SK-MEL-28 melanoma
[10] = test system: EKVX NSCLC
[11] = test system: SN12C renal
[12] = test system: UO-31 renal
[13] = test system: ACHN renal
[14] = test system: CAKI-1 renal
[15] = test system: CCRF-CEM leukemia
[16] = test system: MOLT-4 leukemia
[17] = test system: SK-MEL-2 melanoma
[18] = test system: TK-10 renal
[19] = test system: U251 CNS
[20] = test system: A498 renal

Measured: growth

O=S(=O)(Nc1ccc(-n2cnc3cc(-c4ccc(O)cc4)ccc32)cc1)c1ccccc1
inactive: [1] 87.2% | [2] 95.3% | [3] 88.1% | [4] 90.1% | [5] 90.7% | [6] 66.8% | [7] 82.3% | [8] 81% | [9] 104% | [10] 98.4% | [11] 73.4% | [12] 51.3% | [13] 80.6% | [14] 68.7% | [15] 69.9% | [16] 71.7%

COc1ccc(C(C)=O)c(OC)c1
inactive: [1] 106% | [2] 92% | [3] 91.7% | [4] 100% | [5] 91.1% | [6] 107% | [7] 96.1% | [8] 103% | [9] 109% | [17] 94.6% | [10] 114% | [11] 106% | [12] 97.4% | [18] 99.5% | [13] 110% | [14] 99.7% | [15] 103% | [16] 102%

Cc1c(C)c([N+](=O)[O-])c(C)c([N+](=O)[O-])c1C
inactive: [2] 93.5% | [3] 104% | [4] 97.1% | [19] 100% | [5] 98.7% | [6] 101% | [7] 102% | [8] 99.6% | [9] 104% | [17] 102% | [10] 103% | [11] 102% | [12] 105% | [18] 102% | [13] 118% | [14] 99.3% | [20] 94.3%

Cc1ccc(C(=O)/C(=C/c2ccc([N+](=O)[O-])cc2)SCc2ccc(Cl)cc2)cc1
inactive: [3] 84.8% | [4] 34.1% | [5] 63.3% | [6] 91% | [7] 65.9% | [9] 90.9% | [17] 91.5% | [10] 89% | [11] 70.3% | [12] 48.2% | [18] 90.8% | [13] 91.1% | [14] 74.8% | [20] 81% | [16] 19.8%
active: [1] 8.64% | [2] -22.7% | [8] 0.133% | [15] 8.74%

O=S(=O)(NCCCNc1nccc(-c2c(-c3cccc(F)c3)nc3sccn23)n1)c1cccc2ccccc12
inactive: [1] 18% | [3] 86.5% | [4] 69% | [5] 41.2% | [6] 31.8% | [7] 24.3% | [8] 20.9% | [9] 77.5% | [17] 47.8% | [10] 56.1% | [11] 46.9% | [12] 20% | [18] 71.7% | [13] 34.7% | [14] 29.1% | [15] 38.5% | [16] 29.3%
active: [2] 1.97%

O=C1C=CC(=O)N1c1cccc(Cl)c1
inactive: [1] 101% | [2] 85.9% | [3] 115% | [4] 118% | [6] 106% | [7] 105% | [8] 102% | [9] 108% | [17] 116% | [10] 108% | [11] 126% | [12] 104% | [18] 68.2% | [13] 98.4% | [14] 79.4% | [20] 94.6% | [15] 55.4%

O=C(/C=C/c1ccc[nH]1)c1ccc(-n2ccc(C(F)(F)F)n2)c(F)c1
inactive: [1] 85% | [2] 92.5% | [3] 75.6% | [4] 101% | [5] 48.1% | [6] 97.6% | [7] 84.9% | [8] 97.7% | [9] 100% | [17] 108% | [10] 80.2% | [11] 92.1% | [12] 46.9% | [18] 104% | [13] 103% | [14] 93% | [15] 59.7% | [16] 84%

CCOC(=O)[C@@H]1CCCN(S(=O)(=O)c2ccc(S(=O)(=O)N(CC)CC)c(F)c2)C1
inactive: [1] 84.4% | [2] 83% | [3] 90.9% | [4] 69.2% | [5] 84% | [6] 18.8% | [7] 59.4% | [8] 62.2% | [9] 93.4% | [17] 62.6% | [10] 46.9% | [11] 85.4% | [12] 69% | [18] 81.4% | [13] 75% | [14] 64.1% | [15] 85.1% | [16] 79.4%

COc1ccc(C(=O)c2cc(OC)c(OC)c(OC)c2)cc1O
active: [1] 3.56% | [3] -0.83% | [6] -59.7% | [15] 5.92%
inactive: [2] 14.7% | [4] 28.5% | [5] 20.4% | [7] 45.2% | [8] 15.4% | [9] 57.6% | [17] 59.6% | [10] 43.8% | [11] 15.2% | [12] 32.7% | [18] 65.3% | [13] 25.6% | [14] 37.2% | [20] 75% | [16] 15.4%

COc1cc(/C(C)=C(\c2ccc(Cl)cc2)c2ccc(OCCN(C)C)cc2)ccc1F
active: [2] 5.91%
inactive: [1] 18.1% | [3] 65.4% | [4] 87.7% | [6] 44.2% | [7] 50.3% | [8] 38.3% | [9] 64.5% | [17] 104% | [10] 81.2% | [12] 47.5% | [18] 72.1% | [13] 87.4% | [14] 62.7% | [15] 49.5% | [16] 42.4%

Cc1cc2c(C(=O)NCC#N)cccc2n1-c1nc2c(c(NCc3ccccc3)n1)CCCC2
active: [1] -52.8% | [2] -3.71% | [3] -11.4% | [4] -49.1% | [5] -18.8% | [6] -93.4% | [7] -78.2% | [8] -85% | [9] -28.2% | [17] -44.7% | [10] -18.8% | [11] -67.9% | [12] -84.3% | [18] -17.7% | [13] -4.35% | [14] -2.84% | [15] 7.4% | [16] -15.6%

O=C(Cn1c[n+](CC(=O)c2ccc(-c3ccccc3)cc2)c2ccccc21)Nc1cccc2cccnc12
inactive: [1] 95.9% | [5] 12.9% | [9] 21.2% | [17] 19.4% | [10] 47.6% | [11] 14.9% | [12] 67.9% | [18] 88.5% | [13] 90.1% | [14] 44.8% | [15] 10.5% | [16] 11.4%
active: [2] 7.47% | [3] -6.7% | [4] 7.73% | [6] -35.1% | [7] -32.3% | [8] -45.5%

NC1[C@H](c2c[nH]c3ccccc23)c2c([nH]c3ccccc23)[C@H]1c1c[nH]c2ccccc12 (some centres not stated)
inactive: [1] 84.8% | [2] 97.6% | [3] 97.2% | [4] 95.2% | [5] 78.3% | [7] 72.5% | [8] 90.1% | [9] 103% | [17] 98.2% | [10] 85.1% | [11] 88.9% | [12] 80.2% | [18] 119% | [13] 88% | [14] 84.8% | [15] 94.5% | [16] 80.6%

COc1ccc(CNCCN2C(=O)c3ccc4c5c(ccc(c35)C2=O)C(=O)N(CCNCc2ccc(OC)c(OC)c2OC)C4=O)c(OC)c1OC
inactive: [18] 30.3%
active: [1] -51.2% | [2] -45.7% | [3] -12.6% | [4] -13.6% | [5] 0.0353% | [6] -93.9% | [7] -72.2% | [8] -27.9% | [9] -7.81% | [17] -62.9% | [10] -28.3% | [11] -77.3% | [12] -19.6% | [13] -51.1% | [14] -12.3% | [15] -14.8% | [16] -35.2%

C=C(CBr)[C@@H]1CC[C@]2(COC(C)=O)CC[C@]3(C)[C@H](CC[C@@H]4[C@@]5(C)CCCNC(C)(C)[C@@H]5CC[C@]43C)[C@@H]12
inactive: [1] 24.8% | [2] 29.1% | [3] 79.8% | [4] 64.2% | [5] 12.9% | [6] 19.9% | [7] 24.8% | [8] 23.5% | [9] 60.7% | [17] 59.4% | [10] 46.9% | [11] 48% | [12] 29.6% | [18] 41.1% | [13] 39.5% | [14] 37.5% | [20] 49.4% | [15] 33.8% | [16] 10.9%

COc1cc2c(c(OC)c1OC)CCC(c1cccc(NC(=O)c3cccc(Br)c3)c1)O2 (configuration not stated)
inactive: [1] 87.7% | [2] 87% | [3] 86.8% | [4] 94.5% | [5] 76.1% | [6] 88.2% | [7] 70.1% | [8] 92.4% | [9] 90.9% | [17] 103% | [10] 84.6% | [11] 87.6% | [12] 79% | [18] 91.8% | [13] 94.2% | [14] 91.5% | [15] 88% | [16] 74.3%

Cc1ccc(C(=O)/C(=C\c2ccc([N+](=O)[O-])cc2)S(=O)Cc2ccc(F)cc2)cc1 (configuration not stated)
active: [1] 7.72% | [2] -49.1% | [7] -34.5% | [8] -39% | [11] -52.1% | [12] -46.1% | [13] -1.53% | [15] 3.64% | [16] 1.47%
inactive: [3] 57.1% | [4] 41.2% | [6] 64.6% | [9] 17.3% | [17] 62.3% | [10] 58.5% | [18] 17.6% | [14] 30.3% | [20] 68.7%
